biological target: Tyrosine-protein kinase HCK (Homo sapiens) (UniProt P08631); settings: at 10 µM
Sequence (P08631 2-526 limits assumed): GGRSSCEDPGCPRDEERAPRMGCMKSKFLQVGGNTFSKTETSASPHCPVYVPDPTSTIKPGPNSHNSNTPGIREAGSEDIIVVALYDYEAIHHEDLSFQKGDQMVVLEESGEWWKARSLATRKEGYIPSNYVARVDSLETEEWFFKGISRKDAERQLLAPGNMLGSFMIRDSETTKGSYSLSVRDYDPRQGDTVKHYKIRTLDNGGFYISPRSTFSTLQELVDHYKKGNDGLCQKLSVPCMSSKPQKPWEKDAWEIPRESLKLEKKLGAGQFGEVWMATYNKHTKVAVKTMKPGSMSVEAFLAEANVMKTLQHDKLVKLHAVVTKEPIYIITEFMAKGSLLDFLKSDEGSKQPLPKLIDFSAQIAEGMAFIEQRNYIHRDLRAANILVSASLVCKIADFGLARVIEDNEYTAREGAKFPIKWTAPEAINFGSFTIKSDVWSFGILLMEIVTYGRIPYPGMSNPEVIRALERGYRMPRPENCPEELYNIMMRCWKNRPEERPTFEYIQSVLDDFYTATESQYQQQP

Q: For O=c1cc(N2CCNCC2)oc2c(-c3ccccc3)cccc12, which residual activity is on record?
A: 66%

Q: Which residual activity does the source give for CC(C)[C@H](CO)Nc1nc(Nc2cc(N)cc(Cl)c2)c2ncn(C(C)C)c2n1 here?
A: 5%

Q: O=C1NC(=O)c2c1c1c3ccccc3[nH]c1n1cncc21 was tested. Which residual activity did it give?
A: 39%

Q: For Cc1cc(C)c(/C=C2\C(=O)Nc3ccccc32)[nH]1, which residual activity is on record?
A: 25%

Q: Which residual activity does the source give for CN(C)S(=O)(=O)c1ccc2c(c1)/C(=C/c1cc3c([nH]1)CCCC3)C(=O)N2 here?
A: 10%

Q: CC(C)(C)c1nc2c3ccc(F)cc3c3c(=O)[nH]ccc3c2[nH]1 was tested. Which residual activity did it give?
A: 31%

Q: Which residual activity does the source give for Nc1ncnc2c1c(-c1ccc(Oc3ccccc3)cc1)cn2C1CCCC1 here?
A: 1%

Q: Which residual activity does the source give for O=c1cc(N2CCOCC2)oc2c1ccc1ccccc12 here?
A: 77%

Q: Which residual activity does the source give for Oc1cccc(-c2nc(N3CCOCC3)c3oc4ncccc4c3n2)c1 here?
A: 68%

Q: With CC(C)c1nn(-c2c(Cl)cccc2Cl)c2nc(Cc3ccc(OCCO)cc3)[nH]c(=O)c12 as the compound, how does the residual activity read?
A: 56%

Q: How did the residual activity turn out when O=C1C(Cl)=C(N2C(=O)CCC2=O)C(=O)c2ccccc21 was run?
A: 63%

Q: For N#C/C(=C1/Nc2ccccc2S1)c1ccnc(NCCc2cccnc2)n1, which residual activity is on record?
A: 26%

Q: With O=C(CCCc1ccc(-c2ccccc2F)cc1)Nc1ccc(O)cc1 as the compound, how does the residual activity read?
A: 62%

Q: Which residual activity does the source give for CC(C)(C)n1nc(Cc2cccc3ccccc23)c2c(N)ncnc21 here?
A: 3%

Q: For c1ccc(-c2cnc(Nc3ccc(OCCN4CCCC4)cc3)s2)cc1, which residual activity is on record?
A: 24%

Q: With O=C(O)/C=C/c1cc(Br)c(Br)c(Br)c1Br as the compound, how does the residual activity read?
A: 48%

Q: How did the residual activity turn out when Nc1ncnc2c1cnn2-c1ccccc1 was run?
A: 68%

Q: How did the residual activity turn out when COc1ccc2c(c1)c(C1=C(c3c[nH]c4ccccc34)C(=O)NC1=O)cn2CCCN(C)C was run?
A: 53%

Source: ChEMBL document CHEMBL2218924, “A broad activity screen in support of a chemogenomic map for kinase signalling research and drug discovery” (Biochem J, 2013)
